Experimental data: PubChem BioAssay
Activity calls are given as the source filed them.

Test system: not listed separately
Assay: blood-stage malaria parasite viability loss – strain 3D7, DAPI fluorescence, 100 nL, primary screen (AID 1184);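 further: parasites grown inside human red blood cells in medium with human serum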
Details: P. falciparum 3D7 growth, 3 d, higher = more signal
Compound `CCCC[C@H]1OB(O)C[C@H]2C1=C(C)C[C@H]1C(=O)N(C)C(=O)[C@H]12` has a z-score of 2.46. `O=C(CS)NCCCCCNC(=O)[C@H]1C[C@H]2C(=O)N3CCC[C@H]3C(=O)N2[C@H]1c1cccc(OCCO)c1` gave a z-score of -0.718. Work on `COCCOC(=O)N1C(=O)[C@@]2(c3cc(C#Cc4ccc(OC)cc4)ccc31)[C@H](C(=O)N1CCN(c3ncccn3)CC1)[C@H]1C(=O)O[C@H](c3ccccc3)[C@H](c3ccccc3)N1[C@@H]2c1ccc(OCCO)cc1` yielded a z-score of -1.49. `C=CCNC(=O)[C@H]1[C@@H]2C(=O)O[C@@H](c3ccccc3)[C@@H](c3ccccc3)N2[C@@H](c2ccc(O)cc2)[C@]12C(=O)N(C(=O)OCCOC)c1ccc(C#CC3=CCCCC3)cc12` showed a z-score of -0.919. `COCCCNC(=O)[C@@]1(C)c2ccccc2C(=O)N(Cc2ccc(OC(F)(F)F)cc2)[C@H]1c1ccc(CO)cc1` showed a z-score of -0.313.

Target: Homeobox protein Hox-A13 (Mus musculus) (UniProt Q62424)
Sequence (Q62424 whole entry, looked up): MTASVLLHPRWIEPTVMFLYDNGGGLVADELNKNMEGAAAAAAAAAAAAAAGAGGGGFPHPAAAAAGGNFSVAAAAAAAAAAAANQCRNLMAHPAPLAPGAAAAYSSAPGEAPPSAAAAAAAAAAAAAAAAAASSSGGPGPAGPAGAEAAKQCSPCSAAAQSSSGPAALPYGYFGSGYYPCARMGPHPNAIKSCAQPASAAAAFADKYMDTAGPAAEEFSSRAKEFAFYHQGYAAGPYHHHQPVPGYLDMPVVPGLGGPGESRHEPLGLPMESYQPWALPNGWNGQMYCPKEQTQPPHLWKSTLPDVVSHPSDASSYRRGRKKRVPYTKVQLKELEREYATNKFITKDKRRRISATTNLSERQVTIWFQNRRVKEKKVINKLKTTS
Assay: disruptors of Hoxa13 oligonucleotide interaction – biochemical, fluorescence polarization, labeled oligonucleotide, primary screen (AID 1185)
Details: Hoxa13:DNA binding, 15 min, higher = more signal, called active from +8 up or from −8 down
In the case of `CC(C)OC(=O)C=C1C[C@@H](c2ccc(C#N)cc2)O[C@@H](c2ccc(C#N)cc2)O1`, the z-score is reported as -5.34 (inactive). For `COC(=O)C1(C)C=C2C(=C(c3ccccc3)C(=O)C2C)CN1` (stereo unspecified), the z-score was -7.29 (inactive). In the case of `C=C(COC)/C(=C/C[C@H](OC(=O)c1ccncc1)c1ccc(CO)o1)c1cc(C(=O)OC)ccc1OC`, the z-score is reported as -5.06 (inactive). In the case of `CC(C)=C1C(=O)C(c2ccccc2)=C2CN3C(=O)N(CCc4ccccc4)C(=O)[C@]3(Cc3ccc(F)cc3)[C@H]21`, the z-score is reported as -2.1 (inactive). With `O=C1NC(=O)C2C1C=CC(C(O)Cc1ccccc1)N2Nc1ccccn1` (stereo unspecified) the z-score was -3.75 (inactive). With `CC(C)(C)N1CC=CC23O[C@@H]4C=CCCOC(=O)C4[C@H]2C(=O)N(CCCCCO)[C@@H]3C1=O` (stereo partly specified) the z-score was -4.56 (inactive). With `CN(C)c1ccc(C(O)C2C=CC3C(=O)N(c4ccccc4)C(=O)C3N2Nc2ccccc2F)cc1` (stereo unspecified) the z-score was -5.07 (inactive). In the case of `CC(C)(C)OC(=O)CC[C@]1(C(=O)NCc2ccccc2)N=C(c2ccc(OCCCO)cc2)O[C@H]1c1ccccc1`, the z-score is reported as -6.62 (inactive). For `COC(=O)[C@]1(CO)N=C(c2ccc(OCCCO)cc2)O[C@@H]1c1ccccc1N=[N+]=[N-]`, the z-score was -6.14 (inactive). In the case of `COC(=O)[C@@]1(Cc2ccc(F)cc2)[C@H]2c3cc(C(=O)N(C)C)n(Cc4ccc(OC)c(OC)c4)c3C[C@H]2CN1C(=O)c1ccccc1`, the z-score is reported as -3.65 (inactive). In the case of `CCOc1ccc(N2C(=O)/C(=C/C=C/c3ccccc3OC)S(=O)(=O)C2c2cccc([N+](=O)[O-])c2)cc1` (stereo unspecified), the z-score is reported as 1.37 (inactive). With `CN(C)CCCNC(=O)[C@@H]1c2ccccc2C(=O)N(Cc2cc(F)cc(C(F)(F)F)c2)[C@H]1c1ccc(CO)cc1` the z-score was -3.29 (inactive). In the case of `CC(C)(C)OC(=O)CC[C@]1(C(N)=O)COC(c2ccc(OCCCO)cc2)=N1`, the z-score is reported as -1.89 (inactive). With `CCCCCN1CC=CC23O[C@@H]4C=CCOC(=O)[C@@H]4[C@H]2C(=O)N(C(CO)C(C)C)[C@@H]3C1=O` (stereo partly specified) the z-score was -4.81 (inactive). For `C=C(/C(=C/C[C@@H](OC(=O)c1ccncc1)c1ccc(OCCO)cc1)c1cnc2ccccc2c1)C(C)C`, the z-score was -5.46 (inactive). In the case of `O=C1O[C@@H](c2ccccc2)[C@@H](c2ccccc2)N2[C@@H](c3ccc(OCCO)cc3)[C@]3(C(=O)Nc4ccc(C#CCCO)cc43)[C@@H](C(=O)N3CCCCCCC3)[C@H]12`, the z-score is reported as -12.2 (active). For `Cc1ccc(C2CC=C(C(=O)O)CN2S(=O)(=O)c2ccc(C)cc2)cc1` (stereo unspecified), the z-score was -4.53 (inactive). With `Cc1ccc(S[C@]2(C(=O)O)CC(=O)N(Cc3ccccc3)[C@@H]2c2ccc(CO)cc2I)cc1` the z-score was -2.92 (inactive). In the case of `CCOC(=O)C[C@H]1[C@H](OC(=O)c2ccc(C(=O)c3ccccc3)cc2)[C@@H](NC(=O)c2ccc(-c3ccccc3)cc2)c2cc(OCCCO)ccc2N1C(=O)c1ccc2ccccc2n1`, the z-score is reported as -0.834 (inactive). For `C=CCN1C(=O)[C@]2(O[C@H](CCn3cc(CCO)nn3)[C@@H]([Si](C)(C)c3ccc(OC)cc3)[C@@H]2C)c2cc(N3CCOC3=O)ccc21`, the z-score was -5.66 (inactive). In the case of `CN(C)C(=O)[C@@]1(Cc2ccccc2)N=C(c2ccc(OCCCO)cc2)O[C@H]1c1ccccc1CN=[N+]=[N-]`, the z-score is reported as -1.69 (inactive). For `COc1ccc([Si](C)(C)[C@H]2[C@H](CC(=O)N3CCC[C@H]3CO)O[C@@]3(C(=O)N(Cc4cccc(N5C(=O)COc6ccccc65)c4)c4ccccc43)[C@@H]2C)cc1`, the z-score was -3.12 (inactive). With `COCCCNC(=O)[C@@]1(CCS(=O)(=O)c2ccccc2)N=C(c2ccc(OCCCO)cc2)O[C@H]1c1ccccc1` the z-score was -6.18 (inactive). For `COCCCNC(=O)[C@]1(Cc2ccccc2)N=C(c2ccc(OCCCO)cc2)O[C@@H]1c1ccccc1`, the z-score was -4.76 (inactive). For `COc1ccccc1CN1C(=O)c2ccccc2[C@@]2(Cc3ccccc3N(C(C)C)C2=O)[C@@H]1c1ccc(CO)cc1`, the z-score was -0.215 (inactive). In the case of `CC(C)N1CC=CC23O[C@@H]4C=CCCOC(=O)C4[C@H]2C(=O)N(CCCCCCO)[C@@H]3C1=O` (stereo partly specified), the z-score is reported as -2.29 (inactive). With `CCCNC(=O)[C@@H]1c2ccccc2C(=O)N(c2ccc(C)cn2)[C@H]1c1ccc(CO)cc1` the z-score was -2.4 (inactive). For `CCCNC(=O)[C@@H]1c2ccccc2C(=O)N(Cc2ccccc2Cl)[C@H]1c1ccc(CO)cc1`, the z-score was -2.59 (inactive). With `O=C1C[C@]2(c3ccc([N+](=O)[O-])cc3)C(=O)N(CCN3CCOCC3)c3cc(CO)ccc3[C@H]2N1CC12CC3CC(CC(C3)C1)C2` the z-score was -2.32 (inactive). With `CN1C(=O)C2C=CC(C(O)c3ccc(Br)cc3)N(N(c3ccccc3)c3ccccc3)C2C1=O` (stereo unspecified) the z-score was -0.704 (inactive). With `CC1CC/C=C\[C@H]2OC34C=CCN(C(C)C)C(=O)[C@H]3N(CCCO)C(=O)[C@@H]4C2C(=O)O1` (stereo partly specified) the z-score was -2.96 (inactive). With `CCCC[C@H]1OB(O)C[C@H]2C1=C(C)C[C@H]1C(=O)N(C)C(=O)[C@H]12` the z-score was -9.92 (active). In the case of `O=C(CS)NCCCCCNC(=O)[C@H]1C[C@H]2C(=O)N3CCC[C@H]3C(=O)N2[C@H]1c1cccc(OCCO)c1`, the z-score is reported as -3.04 (inactive). For `COCCOC(=O)N1C(=O)[C@@]2(c3cc(C#Cc4ccc(OC)cc4)ccc31)[C@H](C(=O)N1CCN(c3ncccn3)CC1)[C@H]1C(=O)O[C@H](c3ccccc3)[C@H](c3ccccc3)N1[C@@H]2c1ccc(OCCO)cc1`, the z-score was 1.38 (inactive). With `C=CCNC(=O)[C@H]1[C@@H]2C(=O)O[C@@H](c3ccccc3)[C@@H](c3ccccc3)N2[C@@H](c2ccc(O)cc2)[C@]12C(=O)N(C(=O)OCCOC)c1ccc(C#CC3=CCCCC3)cc12` the z-score was -0.216 (inactive). With `COCCCNC(=O)[C@@]1(C)c2ccccc2C(=O)N(Cc2ccc(OC(F)(F)F)cc2)[C@H]1c1ccc(CO)cc1` the z-score was -2.89 (inactive).
